The values below come from PubChem BioAssay (NCATS).

Records with an inconclusive call do not appear. Activity calls are given as the source filed them. Calls come from the whole dose curve; as a rule, active = well fitted curve in the direction sought with a large enough effect; inconclusive = small, poorly fitted or top-dose-only effect, or another doubt; inactive = no such curve, though single readings can be large; an effect the other way counts as inactive or inconclusive.

A short description of assay [1]: Viability qHTS for spleen associated tyrosine kinase inhibitor (SYKi) naive MV4-11 cells (AID 1963823). Note: nearly all actives have a fitted effect of over 40% in size. The method, boiled down:
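Cells: MV4-11, SYK inhibitor naive, 500 per well. Treatment: library compounds, 72 hr, 37 C, 5% CO2. Read-out: CellTiter-Glo luminescence after 10 min RT.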

Assay [2] in a line: Viability qHTS for spleen associated tyrosine kinase inhibitor (SYKi) drug resistant MV4-11 cells (AID 1963824). Note: nearly all actives have a fitted effect of over 35% in size. Put shortly: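 SYK-inhibitor-resistant MV4-11 AML cells were seeded at 500 per well onto compound and cultured 72 hours (37 °C, 5% CO2). CellTiter-Glo was then added, and after 10 min at room temperature, luminescence gave viability.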
(In general: qHTS replaces the single test concentration by a dilution series.)

Assay [3] is described as follows: Cellular viability qHTS for adrenocortical cancer (ACC) cell line NCI-H295R (AID 1963990). Note: nearly all actives have a fitted effect of over 60% in size. Put shortly: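 IC50 and maximal efficacy derive from four-parameter logistic modelling of titration curves, with reads scaled between DMSO-only wells (0%) and doxorubicin hydrochloride (100% inhibition). Compounds spanned up to 46 uM over 48 h.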
Potency is the fitted concentration of half-maximal effect.

As for `C=C1/C(=C\C=C2/CCC[C@]3(C)[C@@H]([C@H](C)CCCC(C)(C)O)CC[C@@H]23)C[C@@H](O)C[C@@H]1O`, the results for the Potency in assay [1], in assay [2] and in assay [3] were 0.0186 µM (active), 1.48 µM (active) and 25.1 µM (active), respectively.
The like results for `Cc1ccc2c(Br)cc(Br)c(O)c2n1` were, in that order, 16.8 µM (active), 11.9 µM (active) and 1.64 µM (active).
The like results for `CC(C)[N+](C)(C)CC(O)COc1cccc2ccccc12` (stereo unspecified) were, in that order, “inactive”, “inactive” and “inactive”.
The corresponding values for `CCO[C@@H]1O[C@H](C(COCc2ccccc2)OCc2ccccc2)[C@H](OCc2ccccc2)[C@H]1O` (stereo partly specified) are 15 µM (active), 11.9 µM (active) and 23.1 µM (active).
`O=C(O)COC(=O)Cc1ccccc1Nc1c(Cl)cccc1Cl`: the Potency entry in assay [1], in assay [2] and in assay [3] was “inactive” throughout.
For `COc1ccc(S(=O)(=O)N(CCO)c2ccccc2CN(C)C/C=C/c2ccc(Cl)cc2)cc1`, the Potency in assay [1] was 4.68 µM (active); in assay [2], 4.68 µM (active); in assay [3], 12.6 µM (active).
Regarding `CCc1cc(S(=O)(=O)O)c2cc(C(C)C)cccc1-2`, the Potency entry in assay [1], in assay [2] and in assay [3] was “inactive” each time.
Turning to `CN1CCCC(CC2c3ccccc3Sc3ccccc32)C1` (stereo unspecified), the Potency in assay [1] is 18.8 µM (active); in assay [2] it was 16.8 µM (active); in assay [3], 18.4 µM (active).
`CCCCCCCCCCOCC(O)CN` (stereo unspecified): the Potency was 23.7 µM (active) in assay [1], 26.6 µM (active) in assay [2] and 18.4 µM (active) in assay [3].
The like results for `CC(=O)O[C@H]1CC[C@@]2(C)C(=CC[C@@H]3[C@@H]2CC[C@]2(C)C(C(C)=O)=CC[C@@H]32)C1` were, in that order, “inactive”, “inactive” and “inactive”.
On to `Cc1ccc(-n2c(C)cc(-c3nnc4n3CCCCC4)c2C)cc1`, for which the Potency in assay [1] and in assay [2] was 8.33 µM (active) in each case. Further, in assay [3], the Potency result is “inactive”.
For `C[C@H]1COCCN1c1cc(C2(S(=O)(=O)C3CC3)CC2)nc(-c2ccc(NC(=S)NCCO)cc2)n1`, the Potency is 0.0184 µM (active) in assay [1], 0.0731 µM (active) in assay [2] and 1.12 µM (active) in assay [3].
The like results for `O=C(Nc1ccc(Oc2ccc(Cl)cc2)c(Cl)c1)c1cc(I)cc(I)c1O` were, in that order, “inactive”, “inactive” and 20.6 µM (active).
The corresponding values for `COc1cc2c(cc1OC)-c1cc(=Nc3c(C)cc(C)cc3C)n(C)c(=O)n1CC2` are 9.44 µM (active), 10.6 µM (active) and 20.6 µM (active).
The corresponding values for `Cc1ccc(-c2ccc3c(ccc4sc5c(c43)NC[C@@H](C)NC5=O)n2)cn1` are 2.59 µM (active), 2.91 µM (active) and 28.2 µM (active).
`Cc1[nH]c(/C=C2\C(=O)Nc3ccc(S(=O)(=O)Cc4c(Cl)cccc4Cl)cc32)c(C)c1C(=O)N1CCC[C@@H]1CN1CCCC1`: the Potency was 0.934 µM (active) in assay [1], 1.86 µM (active) in assay [2] and 7.08 µM (active) in assay [3].
The like results for `CCCC(CCC)C(=O)Nc1ccn([C@@H]2O[C@H](CO)[C@@H](O)C2(F)F)c(=O)n1` were, in that order, 0.411 µM (active), 0.58 µM (active) and “inactive”.
The corresponding values for `CNCc1ccc(-c2cc(-c3nc(-c4ccc(S(=O)(=O)C(C)C)cc4)cnc3N)on2)cc1` are 0.259 µM (active), 0.326 µM (active) and 0.316 µM (active).
The corresponding values for `OC(c1ccc(-c2ccc(CN3CCN(Cc4ccncc4)CC3)cc2)c(F)c1)(C(F)(F)F)C(F)(F)F` are 4.17 µM (active), 5.9 µM (active) and “inactive”.
In the case of `CCC[C@H](NC(=O)/C(C#N)=C/c1cccc(Br)n1)c1ccccc1`, the Potency in assay [1] was 2.09 µM (active); in assay [2] it was 2.35 µM (active); in assay [3], 12.6 µM (active).
The corresponding values for `CC(C)(C)NC(=O)[C@@H]1CN(Cc2cccnc2)CCN1C[C@@H](O)C[C@@H](Cc1ccccc1)C(=O)N[C@H]1c2ccccc2C[C@H]1O` are “inactive”, “inactive” and “inactive”.
The like results for `COC[C@@H](c1ccc(C(F)(F)F)cc1)N1CCN(C2(C)CCN(C(=O)c3c(C)ncnc3C)CC2)C[C@@H]1C` were, in that order, “inactive”, 18.6 µM (active) and “inactive”.
The like results for `CCNC(=O)C#Cc1ccc2c(C(=Nc3ccc(CN(C)C)cc3)c3ccccc3)c(O)[nH]c2c1` were, in that order, 0.0126 µM (active), 0.0317 µM (active) and 2.85 µM (active).
As to `Cc1ccc(Nc2nnc(Cc3ccncc3)c3ccccc23)cc1Br`, the results for the Potency in assay [1] and in assay [2] were 14.8 µM (active) and 10.5 µM (active), respectively. For the same molecule, in assay [3], the Potency result was “inactive”.
`CCCCCCCOc1ccc(CCC(N)(CO)CO)cc1C(F)(F)F`: the figures for the Potency in assay [1], in assay [2] and in assay [3] were 7.42 µM (active), 8.33 µM (active) and 10 µM (active), respectively.
For the molecule `C/C=C(/C)C(=O)O[C@H]1C(C)=CC23C(=O)C(C=C(CO)[C@@H](O)[C@]12O)[C@H]1[C@@H](C[C@H]3C)C1(C)C` (stereo partly specified), the results for the Potency in assay [1] and in assay [2] were 0.0166 µM (active) and 0.0083 µM (active), respectively. In addition, the Potency entry in assay [3] was “inactive”.
The like results for `COCCOc1cnc2ccn([C@H](C)c3nnc4c(F)cc(-c5cnn(C)c5)cn34)c(=O)c2c1` were, in that order, “inactive”, “inactive” and “inactive”.
